# G9a block: G9a (human) methyltransferase inhibition; Q96KQ7; Potency, µM (highest dose often 102 µM), for inactives: at the top dose activity, negative = inhibition, usual class: inhibitors; AID 504332; actives 8.8% (n = 350,000); G9a H3K9 monomethylation, AlphaScreen, 2 h; further: on the % scale 0 is the no-effect control and ±100 the full control effect; nearly all actives have a fitted effect of over 75% in size
# Target sequence (Q96KQ7 913-1193 limits assumed): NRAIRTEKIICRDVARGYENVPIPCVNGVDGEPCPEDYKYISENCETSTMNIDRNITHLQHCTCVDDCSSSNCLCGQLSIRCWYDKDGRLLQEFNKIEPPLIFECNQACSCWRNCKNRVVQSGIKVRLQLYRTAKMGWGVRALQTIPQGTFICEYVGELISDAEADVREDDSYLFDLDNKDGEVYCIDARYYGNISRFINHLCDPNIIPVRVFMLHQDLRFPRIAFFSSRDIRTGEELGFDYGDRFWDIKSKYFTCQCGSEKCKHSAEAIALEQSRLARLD
#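 G9a (20 nM) was preincubated 15 min with compound, then reacted 2 h at room temperature with 500 nM biotin-H3K9 peptide and 20 µM SAM. Monomethyl-H3K9 detected by AlphaScreen using anti-H3K9me1 antibody.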
# JMJD2A Tudor inh: inhibitors of human JMJD2A Tudor domain. O75164. AlphaScreen JMJD2A-Tudor / H3K4me3 peptide binding. Potency, µM (series often up to 114 µM), for inactives: at the top dose activity change, negative = inhibition, most hits filed as inhibitors. actives 4.4% (n = 390,000). AID 504339; further: on the % scale 0 is the no-effect control and ±100 the full control effect; nearly all actives have a fitted effect of over 50% in size
# ALOX12 inh: ALOX12 (human) lipoxygenase inhibition. P18054. purified 12hLO, xylenol orange hydroperoxide absorbance. Potency, µM (top dose mostly 108 µM), for inactives: at the highest dose activity change, negative = inhibition, hits mostly inhibitors. actives 1.1% (n = 580,000). AID 1671190; further: on the % scale 0 is the no-effect control and ±100 the full control effect
#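 Purified human 12hLO at 150 nM in 25 mM Hepes, 0.01% Triton X-100, pH 7.0, preincubated 15 min at room temperature with compound. Reaction started with 40 uM arachidonic acid, 30 min at room temperature. Hydroperoxide measured by Fe-xylenol orange, 573/405 nm absorbance ratio.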
# BAZ2B inh: blocks human BAZ2B; AlphaScreen BAZ2B-H3K14Ac peptide displacement; Potency, µM (highest dose often 114 µM), for the others: at the highest dose activity change, negative = inhibition, hits mostly inhibitors; actives 4.4% (n = 360,000); AID 504333; further: on the % scale 0 is the no-effect control and ±100 the full control effect; nearly all actives have a fitted effect of over 60% in size
#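 AlphaScreen luminescence quantifies BAZ2B engagement of H3K14Ac peptide; the protein and biotinylated peptide are both at 50 nM final, buffer PBS pH 7.4 with 0.01% Tween-20, all steps at room temperature.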
# Sfp inh: Sfp phosphopantetheinyl transferase inhibition; Q9F4F7; Biochemical Sfp PPTase activity, qHTS; Potency, µM, for inactives: largest response in the series, negative = inhibition, actives largely listed as inhibitors; actives 3.5% (n = 310,000);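 further: the enzyme is Sfp with the accession as filed and its product quenches rhodamine fluorescence; 0% = enzyme reaction without inhibitor and -100% = no enzyme wells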
#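 Compounds were incubated with enzyme (final 15 nM) for 15 min at room temperature before substrate addition started the reaction. Fluorescence at 525 nm excitation, 598 nm emission was recorded immediately and after 30 minutes.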
# HP1b binding inh: inhibitors of HP1-beta chromodomain binding to methylated histone tails; P83916; AlphaScreen HP1-beta / biotin-H3K9me3 peptide binding; Potency, µM (series often up to 114 µM), for the others: at the top dose activity change, negative = inhibition, usual class: inhibitors; actives 0.56% (n = 390,000); AID 540317; further: nearly all actives have a fitted effect of over 70% in size
# Target sequence (P83916 whole entry, looked up): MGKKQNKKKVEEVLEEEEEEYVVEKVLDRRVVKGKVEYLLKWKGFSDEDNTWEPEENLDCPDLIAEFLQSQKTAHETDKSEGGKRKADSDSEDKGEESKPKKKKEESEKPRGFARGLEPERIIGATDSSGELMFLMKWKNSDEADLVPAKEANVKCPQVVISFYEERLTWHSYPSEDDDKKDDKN
#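 Compound inhibition of the preformed complex between 50 nM HP1-beta and 50 nM biotinylated H3K9me3 peptide was read by AlphaScreen. Buffer was PBS pH 7.4 with 0.01% Tween-20. Incubations ran 30 min at room temperature, with 10 ug/mL donor/acceptor beads.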
# Numbers without * were called inactive; u = inconclusive; x = no result given; ! = not confirmed by another sample; [ ] = remark or other dose. An excerpt weighted towards active compounds, which were near 8.7% of everything screened. The call rests on the fitted dose curve; in most records, active means well fitted curve in the direction sought with a large enough effect; inconclusive means small, poorly fitted or top-dose-only effect, or another doubt; inactive means no such curve, though single readings can be large; an effect the other way counts as inactive or inconclusive. Potency means the concentration at half of the fitted maximal effect.
SMILES,G9a block,JMJD2A Tudor inh,ALOX12 inh,BAZ2B inh,Sfp inh,HP1b binding inh
Cc1cccc(NC(=O)CSCC(=O)Nc2cccc(S(=O)(=O)N3CCCCCC3)c2)c1,35.5µM*,-21.4%,u,-35.9%,x,0.7%
O=C(/C=C/c1ccco1)Nc1ccccc1N1CCCCC1,50.1µM*,-22.5%,0.7%,u,-20.6%,u
CCSc1nnc(NC(=O)CSc2nccn2-c2cc(C)cc(C)c2)s1,u,-17.8%,16.2%,u,2.4%,8.3%
CCc1cccc(CC)c1NC(=O)CCn1cnc2c1c(=O)n(C)c(=O)n2C,x,x,-25.8%,x,x,x
COCCNC(=O)CCSc1nc(-c2ccc3c(c2)OCO3)cc(C(F)(F)F)n1,0.4%[59 µM],-5.2%,-8.0%,u,x,31.7%
CC(=O)c1cccc(OCc2cc(C(=O)N3C[C@@H](C)O[C@@H](C)C3)no2)c1,44.7µM*,-9.9%,32.3%,-18.0%,2.6%,55.8%
CCc1cc2c(=O)n(Cc3ccco3)c(SCC(=O)NCC3CCCO3)nc2s1 (stereo not drawn),25.4%[59 µM],-19.6%,-17.2%,-0.7%,-9.3%,16.2%
COc1ccc(-c2ccn(-c3cccc(F)n3)n2)cc1,14.1µM*,u,u,-15.6%,-15.6%,8.9%
COc1ccc(-c2ccc(CCC(=O)O)n2-c2ccccc2C(F)(F)F)cc1,u,u,-20.4%,u,x,18.0%
O=c1cc(-c2cccc(F)c2)[nH]c2ccccc12,31.6µM*!,-13.6%,-21.0%,1.8%,-1.9%,57.2%
CC(C)(C)c1ccc(C(=O)N(Cc2ccc(F)cc2)Cc2ccco2)cc1,u,-4.7%,-8.3%,14.8%,x,69.5%
CCCNC(=O)c1cc(-c2ccncc2)nc2ccccc12,x,x,24.1%,x,x,x
Oc1ccc(-c2n[nH]c(=S)n2-c2ccc3c(c2)OCCO3)c(O)c1,1.78µM*,10µM*,u,-29.4%,u,6.9%
O=[N+]([O-])c1ccc(O)c(Nc2ncnc3ccc(Br)cc23)c1,u,-31.2%,u,u,7.1%,u
CC(C)OC(=O)C(C)Nc1n[nH]c(=S)[nH]c1=O (stereo not drawn),44.7µM*,-0.7%,-7.3%,-21.1%,2.0%,51.6%
CCOc1ccc2nc(N(CCN(C)C)C(=O)c3cc4ccccc4cc3OC)sc2c1,50.1µM*,39.8µM*,x,u,u,u
C=CCn1c(SCc2nc3ccccc3nc2C)nnc1-c1ccoc1C,u,-17.0%,31.6µM*,2.5%,-1.1%,32.6%
CC1(C)CC(N2CCCCC2)=CC(=NCCCN2CCOCC2)C1,x,x,22.4µM*,x,x,x
COCCC(=O)NCC(=O)N1CCCCCNC(=O)CC1c1ccccc1 (stereo not drawn),x,x,9.1%,x,x,x
CC(C#N)Sc1nnc(Nc2ccccc2F)s1 (stereo not drawn),x,x,0.0%,x,x,x
Cc1ccc(C(=O)Nc2ccccc2)cc1S(=O)(=O)Nc1ccc(Br)cc1,2.5%[59 µM],-21.9%,u,-6.7%,x,40.1%
CC/C=C(/C)C(=O)NCCCN1CCCC1,x,x,1.9%,x,x,x
O=C(NCCN1CCCC1)c1ccccc1Cl,-42.1%,-16.2%,-11.6%,-4.4%,15.7%,19.2%
CC1CCCN(C2CCN(Cc3cccc(Cl)c3)CC2)C1 (stereo not drawn),x,x,-51.8%,x,x,x
Cc1ccc(CNC(=O)CCC2CCCN(C(=O)c3ccc4c(c3)OCO4)C2)o1 (stereo not drawn),50.1µM*,-7.4%,-20.7%,-14.5%,28.2µM*,10.5%[57 µM]
SMILES,G9a block,JMJD2A Tudor inh,ALOX12 inh,BAZ2B inh,Sfp inh,HP1b binding inh
O=c1[nH][nH]cc1C=Nc1ccccc1O,64.8%[12.7 µM],-25.2%,9.0%,39.8µM*,11.6%,50.2%
Cn1cnc2c1c(=O)n(CCCSCc1ccccc1Br)c(=O)n2C,x,x,33.9%,x,x,x
CCN(CC)c1sc(S(=O)(=O)CC)nc1S(=O)(=O)c1ccc(C)cc1,x,x,-26.0%,x,x,x
COc1ccc(OC)c(/C=N/n2c(-c3n[nH]c4c3CCC4)n[nH]c2=S)c1,x,6.31µM*,u,-5.5%,-6.9%,8.1%
O=C(c1ccc(F)c(Cl)c1)N1C[C@@H](CO)[C@H](c2ccncc2)C1,x,x,15.3%,x,x,x
CC(C)Cn1c(N)c(C(=O)COC(=O)c2cc(C(F)(F)F)nc3ccccc23)c(=O)n(C)c1=O,u,-31.7%,2.2%,-31.8%,3.0%,7.6%
Cc1ccc(Cl)cc1-c1ccc(C=Nc2ccc(N3CCOCC3)cc2)o1,u,35.5µM*,u,28.2µM*,u,u
CCOc1ccc(-c2[nH]ncc2-c2ccc(Cl)cc2)c(O)c1,-3.8%,-31.2%,u,-37.6%,19.0%,36.9%
CSc1ncc(Cl)c(C(=O)N(Cc2ccc(N(C)C)cc2)Cc2ccco2)n1,12.6µM*,22.4µM*,-29.0%,17.8µM*,x,u
COCc1ccc(C(=O)NCC2(N3CCCCC3)CCCCC2)cc1,u,12.6µM*,u,79.4µM*,-22.9%,4.8%
O=C(CC1CCOCC1)NCC1CCN(Cc2cccc(F)c2)CC1,x,x,25.7%,x,x,x
CCCCCCC(=O)N(O)C1CC(=O)N(c2ccc(Br)cc2)C1=O (stereo not drawn),0.631µM*,25.1µM*,-56.6%,-9.8%,22.4µM*,-64.8%
CC1CCc2[nH]c3ccc(C(=O)Nc4ccc(C(=O)N(C)C)cc4)cc3c2C1 (stereo not drawn),x,2.9%,448.8%,-9.2%,-21.4%,23.5%
CCc1cc(=O)n(CC(=O)Nc2cccc(C(C)=O)c2)c(N2CCOCC2)n1,x,x,20.8%,x,x,x
CN(CC(=O)Nc1cccc(F)c1)C(=O)c1cc(-c2ccco2)nc2ccccc12,15.3%[0.501 µM],10µM*,39.8µM*,50.1µM*,x,50.1µM*
CC1=NN(c2nc(C)cc(C)n2)C(=O)C1CCC(C)C (stereo not drawn),44.3%,u,-1.0%,-11.0%,5.1%,37.8%
O=C(CCS(=O)(=O)c1ccc(Br)cc1)NCc1ccco1,-21.4%[59 µM],2.3%,3.3%,50.1µM*,-1.7%,42.5%
CCSC1=C(C#N)C2(CCCCC2)C(C#N)C(=O)N1 (stereo not drawn),-4.1%[59 µM],-12.8%,-14.0%,x,12.8%,28.1%
O=C(O)/C=C/c1ccc(-c2cccc(C(F)(F)F)c2)o1,44.7µM*,-20.3%,-28.8%,-1.4%,3.2%,47.8%
CC(=Nc1ccccc1)C1=C(O)CC(C)(C)CC1=O,0.4%,-7.9%,u,-5.6%,6.6%,23.6%
CC1(c2ccccc2)CC(C)(C)N2C(=O)C3(C(C#N)=C(N)Oc4cc(O)ccc43)c3cccc1c32 (stereo not drawn),-15.2%[59 µM],u,5.0%,-37.6%,7.5%,u
COc1cccc(NC(=O)CN(C)C(=O)c2ccccc2OCc2c(C)noc2C)c1,7.94µM*,-7.8%,7.9%,10.1%,x,8.9%
O=C(c1cc(Cl)ccc1Cl)N1CCN(c2cc(-c3cccs3)[nH]n2)CC1,x,x,-0.3%,x,x,x
